In PubChem BioAssay (EPA / NIEHS) one finds AC50 and outcome data, which are given here for seven compounds.

Read-out in experiment [1]: Human Leukocyte Antigen - DR isotype (HLADR), HLA-DRA (gene 3122)
Put plainly: BSK_BE3C_HLADR: BioMAP Diversity Plus: BE3C Assay for Human Leukocyte Antigen - DR isotype (HLADR) Biomarker Activity (AID 2283032). Particulars: primary human bronchial epithelial cells; actives raise or lower the signal. The gist of the method: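 Cell-surface HLA-DR ELISA readout at 24 h after dosing in the BE3C primary human lung bronchial epithelial system; gain or loss of signal against DMSO, with parallel sulforhodamine B staining of total protein for overt cytotoxicity.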

Read-out in experiment [2]: Vascular cell adhesion molecule 1 (VCAM1), VCAM1 (gene 7412)
Put plainly: BSK_4H_VCAM1: BioMAP Diversity Plus: 4H Assay for Vascular cell adhesion molecule 1 (VCAM1) Biomarker Activity (AID 2283033).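 On outcome: cell-surface VCAM-1 protein measured by ELISA.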 Particulars: primary human endothelial cells (HUVEC); actives raise or lower the signal. The gist of the method: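 VCAM-1 ELISA read 24 h after chemical dosing of HUVEC in the BioMAP 4H system, with gain or loss of signal fitted relative to DMSO. Parallel SRB staining (560 nm) checked overt cytotoxicity.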

Read-out in experiment [3]: Interferon-gamma inducible Protein 10 (IP10), CXCL10 (gene 3627)
Put plainly: BSK_BE3C_IP10: BioMAP Diversity Plus: BE3C Assay for Interferon-gamma inducible Protein 10 (IP10) Biomarker Activity (AID 2283034). The following applies: primary human bronchial epithelial cells; actives raise or lower the signal. The gist of the method: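 IP-10 quantified by ELISA in human primary bronchial epithelial cell cultures at 24 hours post-dosing. Gain or loss of signal fitted relative to DMSO; parallel SRB staining assessed overt cytotoxicity.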

Read-out in experiment [4]: Monokine induced gamma interferon (MIG), CXCL9 (gene 4283)
Nature of the experiment: BSK_BE3C_MIG: BioMAP Diversity Plus: BE3C Assay for Monokine induced gamma interferon (MIG) Biomarker Activity (AID 2283035). Particulars: primary human bronchial epithelial cells; actives raise or lower the signal. The gist of the method: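 ELISA quantified MIG after 24 h exposure of primary bronchial epithelial cultures, analysed in both directions relative to DMSO. Cytotoxicity tracked in parallel cultures by sulforhodamine B staining.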

Read-out in experiment [5]: Transforming growth factor beta 1 (TGFb1), TGFB1 (gene 7040)
Nature of the experiment: BSK_BE3C_TGFb1: BioMAP Diversity Plus: BE3C Assay for Transforming growth factor beta 1 (TGFb1) Biomarker Activity (AID 2283036;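 on outcome: TGF-b1 protein level measured by ELISA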). The following applies: primary human bronchial epithelial cells; actives raise or lower the signal. The gist of the method: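 ELISA readout of TGF-b1 from human lung bronchial epithelial primary cells, taken 24 h post-treatment. Gain or loss of signal fitted relative to DMSO baseline, with parallel SRB staining for overt cytotoxicity.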

Read-out in experiment [6]: Plasminogen activator inhibitor-1 (PAI1), SERPINE1 (gene 5054)
Nature of the experiment: BSK_BE3C_PAI1: BioMAP Diversity Plus: BE3C Assay for Plasminogen activator inhibitor-1 (PAI1) Biomarker Activity (AID 2283037). Particulars: primary human bronchial epithelial cells; actives raise or lower the signal. The gist of the method: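 PAI-1 was measured by ELISA in human primary bronchial epithelial cultures 24 h after chemical dosing, with cytotoxicity checked by SRB total-protein staining in parallel cultures. Activity was fitted in both directions relative to DMSO.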

Read-out in experiment [7]: urokinase plasminogen activator (uPA), PLAU (gene 5328)
Nature of the experiment: BSK_BE3C_uPA: BioMAP Diversity Plus: BE3C Assay for urokinase plasminogen activator (uPA) Biomarker Activity (AID 2283038).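 On outcome: uPA protein level quantified by ELISA in cell cultures; uPA read one day after compound addition.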 The following applies: primary human bronchial epithelial cells; actives raise or lower the signal. The gist of the method:
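ELISA for uPA on human primary bronchial epithelial cultures 24 h post-treatment, gain or loss against DMSO. Parallel SRB staining (0.1% after 10% TCA fixation, 560 nm) assessed overt cytotoxicity.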

Read-out in experiment [8]: Urokinase-type plasminogen activator receptor (uPAR), PLAUR (gene 5329)
Nature of the experiment: BSK_BE3C_uPAR: BioMAP Diversity Plus: BE3C Assay for Urokinase-type plasminogen activator receptor (uPAR) Biomarker Activity (AID 2283039).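 On outcome: cells exposed to compound for one day before measurement.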 The following applies: primary human bronchial epithelial cells; actives raise or lower the signal. The gist of the method: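 uPAR levels were measured by ELISA after 24 h compound treatment of primary human bronchial epithelial cells, fitted in both directions relative to DMSO. Parallel SRB staining served as the cytotoxicity read-out.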

Read-out in experiment [9]: Interleukin-6 (IL6), IL6 (gene 3569)
Nature of the experiment: BSK_CASM3C_IL6: BioMAP Diversity Plus: CASM3C Assay for Interleukin-6 (IL6) Biomarker Activity for (AID 2283040). The following applies: primary human coronary artery smooth muscle cells; actives raise or lower the signal.

Read-out in experiment [10]: Tissue plasminogen activator (tPA), PLAT (gene 5327)
Nature of the experiment: BSK_BE3C_tPA: BioMAP Diversity Plus: BE3C Assay for Tissue plasminogen activator (tPA) Biomarker Activity (AID 2283041).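 On outcome: tPA level quantified by ELISA one day after compound addition.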 The following applies: primary human bronchial epithelial cells; actives raise or lower the signal. The gist of the method:
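tPA measured by ELISA 24 h after dosing human primary bronchial epithelial cells (BE3C system). Changes in either direction were fitted against DMSO. Parallel cultures were stained with SRB to flag overt cytotoxicity.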

Read-out in experiment [11]: Interleukin-8 (IL8), CXCL8 (gene 3576)
Put plainly: BSK_CASM3C_IL8: BioMAP Diversity Plus: CASM3C Assay for Interleukin-8 (IL8) Biomarker Activity (AID 2283042).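 Further: IL-8 protein level quantified by ELISA.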 The following applies: primary human coronary artery smooth muscle cells; actives raise or lower the signal.

Read-out in experiment [12]: Human Leukocyte Antigen - DR isotype (HLADR), HLA-DRA (gene 3122)
Nature of the experiment: BSK_CASM3C_HLADR: BioMAP Diversity Plus: CASM3C Assay for Human Leukocyte Antigen - DR isotype (HLADR) Biomarker Activity (AID 2283043).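 Further: cell-surface HLA-DR protein level quantified by ELISA.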 The following applies: primary human coronary artery smooth muscle cells; actives raise or lower the signal.

Read-out in experiment [13]: Macrophage colony-stimulating factor (MCSF), CSF1 (gene 1435)
Nature of the experiment: BSK_CASM3C_MCSF: BioMAP Diversity Plus: CASM3C Assay for Macrophage colony-stimulating factor (MCSF) Biomarker Activity (AID 2283044).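 Further: M-CSF protein amount quantified by ELISA after 24 h exposure.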 The following applies: primary human coronary artery smooth muscle cells; actives raise or lower the signal.

Read-out in experiment [14]: Low-density lipoprotein receptor (LDLR), LDLR (gene 3949)
Nature of the experiment: BSK_CASM3C_LDLR: BioMAP Diversity Plus: CASM3C Assay for Low-density lipoprotein receptor (LDLR) Biomarker Activity (AID 2283045).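 Further: LDLR protein level on the cell surface quantified by ELISA.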 Particulars: primary human coronary artery smooth muscle cells; actives raise or lower the signal.

Read-out in experiment [15]: Monocyte Chemoattractant Protein-1 (MCP1), CCL2 (gene 6347)
Put plainly: BSK_CASM3C_MCP1: BioMAP Diversity Plus: CASM3C Assay for Monocyte Chemoattractant Protein-1 (MCP1) Biomarker Activity (AID 2283046).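 Further: MCP-1 level quantified by ELISA 24 h after dosing.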 The following applies: primary human coronary artery smooth muscle cells; actives raise or lower the signal.

Experiment [16] can be described thus: BSK_CASM3C_Proliferation: Cell Proliferation Assessment in the BioMAP Diversity Plus: CASM3C Assay (AID 2283047).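 Further: sulforhodamine B total protein stain as relative cell number at 560 nm; sub-confluent cells exposed 48 h before staining; fitted both ways against DMSO so gain or loss of cell number.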 The following applies: primary human coronary artery smooth muscle cells.
Read-out in experiment [17]: Monokine induced gamma interferon (MIG), CXCL9 (gene 4283)
Put plainly: BSK_CASM3C_MIG: BioMAP Diversity Plus: CASM3C Assay for Monokine induced gamma interferon (MIG) Biomarker Activity (AID 2283048).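 Further: MIG protein level measured by ELISA.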 The following applies: primary human coronary artery smooth muscle cells; actives raise or lower the signal.

Read-out in experiment [18]: serum amyloid A (SAA), SAA1 (gene 6288)
Nature of the experiment: BSK_CASM3C_SAA: BioMAP Diversity Plus: CASM3C Assay for serum amyloid A (SAA) Biomarker Activity (AID 2283049).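 Further: SAA protein level quantified by ELISA.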 Particulars: primary human coronary artery smooth muscle cells; actives raise or lower the signal.

A short description of experiment [19]: BSK_CASM3C_SRB: Viability Assessment in the BioMAP Diversity Plus: CASM3C Assay (AID 2283050). Particulars: primary human coronary artery smooth muscle cells.
Read-out in experiment [20]: Thrombomodulin, THBD (gene 7056)
Nature of the experiment: BSK_CASM3C_Thrombomodulin: BioMAP Diversity Plus: CASM3C Assay for Thrombomodulin Biomarker Activity (AID 2283051).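 Further: thrombomodulin protein level measured by ELISA 24 h after dosing.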 The following applies: primary human coronary artery smooth muscle cells; actives raise or lower the signal.

Active and inactive are the calls of the source. How the source made its calls: active means hit-call score of the fitted dose curve at least 0.9, where 1 is the maximum; inactive means score below 0.9.

A word on the AC50: it is the concentration giving half of the maximal activity seen. For the compound `CCN(CC)C(=S)SSC(=S)N(CC)CC`, the AC50 was 8.96 µM (active) in experiment [1]; 32.4 µM (active) in experiment [2]; 25.5 µM (active) in experiment [3]; 32.3 µM (active) in experiment [4]; 17.9 µM (active) in [5]; 27.9 µM (active) in experiment [6]. The AC50 was 18.7 µM (active) in experiment [7]; 22.6 µM (active) in experiment [8]; 7.46 µM (active) in experiment [10]; 20 µM (active) in experiment [11]; 31.2 µM (active) in experiment [12]; 24.4 µM (active) in experiment [13]. Moreover, the AC50 in [14] was 35.4 µM (active); in [15], 31.6 µM (active); in [16] it was 12.8 µM (active); in experiment [17] it was 33.3 µM (active); in [18], 28.8 µM (active); in experiment [19], 31.4 µM (active). Moreover, the AC50 in experiment [20] was 5.26 µM (active). Also, the result in experiment [9] was inactive.

In the case of `CCCOc1ccc(S(=O)(=O)N2CCN(CC)CC2)cc1-c1nc2c(CC)n(Cc3ccccn3)nc2c(=O)[nH]1`, the outcome in experiment [1], in [2], in experiment [3], in experiment [4], in experiment [5] and in [6] was inactive. Also, the outcome in experiment [8], in experiment [9], in experiment [10], in experiment [11], in experiment [13] and in experiment [14] was inactive. The outcome in [15], in [16], in [17], in experiment [18], in experiment [19] and in [20] was inactive. Moreover, the AC50 in experiment [12] was 3.97 µM (active).

As for `Cc1nccn1-c1ccc(Sc2cccc(C3(C(N)=O)CCOCC3)c2)cc1`, the AC50 is 12.8 µM (active) in experiment [1]; 6.37 µM (active) in [2]; 20 µM (active) in experiment [3]; 10.3 µM (active) in [8]; 5.2 µM (active) in experiment [9]; 4.43 µM (active) in [10]. Besides, the AC50 in [12] was 15.7 µM (active); in experiment [16], 20 µM (active); in [17], 16.4 µM (active). Besides, the result in experiment [4], in [5], in experiment [6], in experiment [11], in experiment [13] and in experiment [14] was inactive. In addition, the result in [15], in experiment [18], in experiment [19] and in experiment [20] was inactive.

As to `C=CCc1cc(S(=O)(=O)c2ccc(O)c(CC=C)c2)ccc1O`, the AC50 in experiment [1] was 8.38 µM (active); in [2], 32.3 µM (active); in [3], 13.4 µM (active); in [4], 29.8 µM (active); in experiment [5] it was 10.5 µM (active); in [6], 10.8 µM (active). Further, the AC50 is 23.5 µM (active) in experiment [7]; 15.4 µM (active) in experiment [8]; 7.78 µM (active) in experiment [10]; 17.6 µM (active) in experiment [11]; 13.6 µM (active) in [12]; 28.2 µM (active) in experiment [13]. In addition, the AC50 is 32.2 µM (active) in experiment [14]; 16.2 µM (active) in experiment [15]; 14.3 µM (active) in [16]; 31.4 µM (active) in [17]; 28.3 µM (active) in experiment [18]; 31.2 µM (active) in experiment [19]. In addition, the outcome in experiment [9] and in [20] was inactive.

As to `OCc1ccccc1`, the outcome in experiment [1], in experiment [2], in experiment [3], in experiment [4], in experiment [5] and in experiment [6] was inactive. In addition, the result in experiment [8], in experiment [9], in [10], in experiment [11], in [12] and in experiment [13] was inactive. The result in experiment [14], in experiment [15], in experiment [16], in experiment [17], in experiment [18] and in experiment [19] was inactive. In addition, the result in [20] was inactive.

On to `CCCCCCCCCC`, for which the result in experiment [1], in [2], in [3], in experiment [4], in [5] and in experiment [6] was inactive. The result in [8], in [9], in experiment [10], in experiment [11], in experiment [12] and in experiment [13] was inactive. For the same compound, the result in experiment [14], in experiment [15], in [16], in experiment [17], in experiment [18] and in [19] was inactive. Moreover, in experiment [20], the result was inactive.

Consider `CCCCOC(=O)c1ccccc1`, for which the outcome in experiment [1], in [2], in experiment [3], in [4], in experiment [5] and in experiment [6] was inactive. Also, the outcome in experiment [7], in [8], in [9], in experiment [10], in experiment [11] and in experiment [12] was inactive. In addition, the outcome in [13], in experiment [14], in [15], in experiment [16], in experiment [17] and in experiment [18] was inactive. Also, the outcome in [19] and in experiment [20] was inactive.
